Source: PubChem BioAssay (NCATS)
A number with no mark means an inactive call. Inconclusive results are not listed. Activity calls are given as the source filed them. Unless noted, calls come from the whole dose curve; as a rule, active = well fitted curve in the direction sought with a large enough effect; inconclusive = small, poorly fitted or top-dose-only effect, or another doubt; inactive = no such curve, though single readings can be large; an effect the other way counts as inactive or inconclusive.

Target: Mitogen-activated protein kinase 10 (Mus musculus) (UniProt Q61831)
Assay: JNK3 AlphaScreen Assay (AID 530; active = well fitted curve in either direction with a large enough effect, not every such curve was filed as active;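 note: kinase came from lysate of stimulated human HepG2 cells; signal reports phosphorylation of biotinylated GST-cJun 1-79 at Ser73 with 10 µM ATP; % is set by controls: 0 for no effect and ±100 for the full control effect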)
Conditions: JNK3 lysate, c-Jun phosphorylation; series mostly up to 57.1 µM; activity change, negative = inhibition: at the top concentration
How it was run: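 Compound titrations were preincubated 15 minutes at room temperature with substrate, antibody and pre-activated JNK3-containing HepG2 lysate. Reactions were started with 10 uM ATP and stopped with EDTA-containing bead buffer for AlphaScreen detection.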

Compound | activity change, negative = inhibition
Clc1ccccc1-c1nc(-n2ccnc2)c2ccccc2n1 | 3.45%
O=c1ccc2cc3ccoc3cc2o1 | -14.1%
CC12CCC(CC1=O)C2(C)C (centres undefined) | 5.04%
COc1ccccc1CNc1ncncc1-c1ccccc1C(F)(F)F | 4.96%
c1ccc(Nc2nc(-c3cccnc3)nc3ccccc23)cc1 | 10.9%
c1ccc(CNc2nc(-c3cccnc3)nc3ccccc23)cc1 | -5.55%
CCNc1ncc2ncc(=O)n(Cc3cccc(OC)c3)c2n1 | -7.39%
CCNc1ncc2nc(CCc3ccccc3)c(=O)n(Cc3cccc(OC)c3)c2n1 | 4.9%
O=C(/C=C/c1ccc(O)c(O)c1)O[C@@H](C(=O)O)[C@@H](OC(=O)/C=C/c1ccc(O)c(O)c1)C(=O)O | 19%
Cn1c(=O)c(-c2ccc(Cl)cc2)nc2cncnc21 | -3.26%
COc1cccc(Cn2c(=O)c(CCc3ccccc3)nc3cnc(N(C)C)nc32)c1 | 26.4%
c1ccc2c(NCCN3CCOCC3)nc(-c3ccoc3)nc2c1 | -2.32%
Cc1nc2cnc(N3CCN(C)CC3)nc2n(CCc2ccccc2)c1=O | -6.06%

Target: 3',5'-cyclic-AMP phosphodiesterase 4B (Homo sapiens) (UniProt Q07343)
Assay: qHTS Assay for Inhibitors of PDE-IV (AID 607; active = well fitted activation curve with a large enough effect in the main read-out, with a control signal flat, not every such curve was filed as active; note: % of control where 0% means no effect)
Conditions: HEK293 ACTOne CNG channel cells, membrane potential fluorescence; series mostly up to 22.9 µM; activation (PDE inhibition): at the top concentration
How it was run: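 HEK293 ACTOne cells with CNG channel (1000/well), endogenous PDE4; membrane potential dye, compounds up to 22.9 uM final. Fluorescence Ex 535/Em 590; RO 20-1724 (100 uM final) as reference.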

3',5'-cyclic-AMP phosphodiesterase 4B (Homo sapiens), sequence (Q07343 whole entry, looked up): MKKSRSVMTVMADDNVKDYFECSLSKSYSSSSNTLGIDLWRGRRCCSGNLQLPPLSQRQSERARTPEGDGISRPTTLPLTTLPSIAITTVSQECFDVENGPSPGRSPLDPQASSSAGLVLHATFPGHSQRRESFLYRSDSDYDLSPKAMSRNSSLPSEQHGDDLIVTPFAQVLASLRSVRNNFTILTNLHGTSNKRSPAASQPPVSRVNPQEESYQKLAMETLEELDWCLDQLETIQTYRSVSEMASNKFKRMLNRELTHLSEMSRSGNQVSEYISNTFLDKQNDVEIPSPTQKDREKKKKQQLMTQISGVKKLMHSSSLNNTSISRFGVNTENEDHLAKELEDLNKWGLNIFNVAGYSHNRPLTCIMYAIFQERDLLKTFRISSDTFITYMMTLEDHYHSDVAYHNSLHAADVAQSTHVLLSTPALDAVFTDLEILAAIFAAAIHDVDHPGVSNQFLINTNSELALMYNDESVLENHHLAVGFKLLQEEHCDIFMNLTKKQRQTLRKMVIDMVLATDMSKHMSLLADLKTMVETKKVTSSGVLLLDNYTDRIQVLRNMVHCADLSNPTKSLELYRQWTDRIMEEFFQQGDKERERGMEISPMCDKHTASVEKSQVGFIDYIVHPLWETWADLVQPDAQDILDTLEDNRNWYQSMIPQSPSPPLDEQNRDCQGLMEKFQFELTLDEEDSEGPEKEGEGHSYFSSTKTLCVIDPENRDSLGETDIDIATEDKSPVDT

Compound | activation (PDE inhibition)
COc1ccccc1CNc1ncncc1-c1ccccc1C(F)(F)F | 24.3%
COc1ccc(-n2c(=O)c(-c3cccs3)nc3cnc(N4CCN(C)CC4)nc32)cc1 | -10.7%
Cn1c(=O)c(-c2ccccc2)nc2cnc(N3CCOCC3)nc21 | 0.688%
Cn1c(=O)c(-c2ccc(Cl)cc2)nc2cncnc21 | 13.2%

Target: Cytochrome P450 3A4 (Homo sapiens) (UniProt P08684)
Assay: qHTS Assay for Inhibitors and Substrates of Cytochrome P450 3A4 (AID 884); note: nearly all actives have a fitted effect of over 50% in size; note: potency is the fitted concentration of half-maximal effect; for activity change, negative = inhibition: % is set by controls: 0 for no effect and ±100 for the full control effect
Conditions: recombinant CYP3A4, Luciferin-PPXE luminescence; series mostly up to 57.1 µM; activity change, negative = inhibition: at the top concentration
How it was run: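 20 nM human CYP3A4 with 25 uM Luciferin-PPXE (at KM) in 200 mM KPO4, preincubated 10 min with compound; NADPH regeneration started a 60 min RT reaction. Luciferin detected by luminescence, normalized to 57 uM ketoconazole as full inhibition.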

Cytochrome P450 3A4 (Homo sapiens), sequence (P08684 whole entry, looked up): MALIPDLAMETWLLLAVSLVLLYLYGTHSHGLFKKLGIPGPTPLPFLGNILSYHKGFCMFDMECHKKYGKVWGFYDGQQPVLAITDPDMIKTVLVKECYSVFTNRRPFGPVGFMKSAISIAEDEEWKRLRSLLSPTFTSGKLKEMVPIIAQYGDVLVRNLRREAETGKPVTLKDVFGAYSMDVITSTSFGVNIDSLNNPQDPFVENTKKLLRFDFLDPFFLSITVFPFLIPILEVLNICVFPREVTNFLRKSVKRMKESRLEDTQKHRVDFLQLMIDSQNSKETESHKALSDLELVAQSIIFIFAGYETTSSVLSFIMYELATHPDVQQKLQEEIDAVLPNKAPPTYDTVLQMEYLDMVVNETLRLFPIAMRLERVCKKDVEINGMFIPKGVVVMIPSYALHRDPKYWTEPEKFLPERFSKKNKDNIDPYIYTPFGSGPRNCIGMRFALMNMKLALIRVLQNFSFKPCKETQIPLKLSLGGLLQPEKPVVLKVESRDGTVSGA

Compound | activity change, negative = inhibition | Potency
O=C1CC(c2ccccc2)Oc2ccccc21 (centres undefined) | 6.35% | –
Clc1ccccc1-c1nc(-n2ccnc2)c2ccccc2n1 | – | 501 nM (active)
O=c1ccc2cc3ccoc3cc2o1 | – | 31600 nM (active)
CC12CCC(CC1=O)C2(C)C (centres undefined) | -15.4% | –
COc1ccccc1CNc1ncncc1-c1ccccc1C(F)(F)F | – | 79.4 nM (active)
CN(C)c1ncc2nc(CCc3ccccc3)c(=O)n(CCc3ccccc3)c2n1 | – | 6310 nM (active)
O=C(/C=C/c1ccc(O)c(O)c1)O[C@@H](C(=O)O)[C@@H](OC(=O)/C=C/c1ccc(O)c(O)c1)C(=O)O | -13.6% | –
Cn1c(=O)c(-c2ccccc2)nc2cnc(N3CCOCC3)nc21 | 27.2% | –

Target: Cytochrome P450 3A4 (Homo sapiens) (UniProt P08684)
Assay: qHTS Assay for Activators of Cytochrome P450 3A4 (AID 885); note: nearly all actives have a fitted effect of over 65% in size
Conditions: recombinant CYP3A4, Luciferin-PPXE luminescence, 60 min; series mostly up to 57.1 µM; activity change, positive = activation: at the top concentration
How it was run: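 Human CYP3A4 (20 nM) with Luciferin-PPXE at 25 uM (its KM) in 200 mM KPO4; 10 min compound preincubation, then NADPH regeneration and 60 min reaction at RT. Luciferin read by luminescence; normalized to 57 uM ketoconazole full inhibition.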

Compound | activity change, positive = activation
O=C(O)c1cc(O)c2c(c1)[C@H]([C@H]1c3cc(C(=O)O)cc(O)c3C(=O)c3c(O[C@@H]4OC(CO)C(O)C(O)C4O)cccc31)c1cccc(O[C@@H]3OC(CO)C(O)C(O)C3O)c1C2=O (some centres undefined) | -40.9%
Clc1ccccc1-c1nc(-n2ccnc2)c2ccccc2n1 | -96.6%
O=c1ccc2cc3ccoc3cc2o1 | -64.4%
COc1ccccc1CNc1ncncc1-c1ccccc1C(F)(F)F | -103%
c1ccc(Nc2nc(-c3cccnc3)nc3ccccc23)cc1 | -104%
CN(C)c1ncc2nc(CCc3ccccc3)c(=O)n(CCc3ccccc3)c2n1 | -81.4%
COc1ccc(-n2c(=O)c(-c3cccs3)nc3cnc(N4CCN(C)CC4)nc32)cc1 | -54.1%
CCNc1ncc2nc(CCc3ccccc3)c(=O)n(Cc3cccc(OC)c3)c2n1 | -50.7%
COc1cccc(Cn2c(=O)c(CCc3ccccc3)nc3cnc(N(C)C)nc32)c1 | -59.7%
c1ccc2c(NCCN3CCOCC3)nc(-c3ccoc3)nc2c1 | -59.8%
Cc1nc2cnc(N3CCN(C)CC3)nc2n(CCc2ccccc2)c1=O | -58.4%
CN(C)c1ncc2nc(CCc3ccccc3)c(=O)n(CCC#N)c2n1 | -58.5%

Target: Cytochrome P450 2D6 (Homo sapiens) (UniProt P10635)
Assay: qHTS Assay for Inhibitors and Substrates of Cytochrome P450 2D6 (AID 891); note: potency is the fitted concentration of half-maximal effect; nearly all actives have a fitted effect of over 60% in size
Conditions: recombinant CYP2D6, luciferin-ME EGE luminescence; series mostly up to 57.1 µM; activity change, negative = inhibition: at the top concentration
How it was run: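 Human CYP2D6 (5 nM) with 30 uM Luciferin-ME EGE (at Km) in 100 mM KPO4, compound preincubated 10 min, then NADPH regeneration system for 60 min at room temperature. Luciferin read by luminescence; normalized to 1.43 uM quinidine.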

Cytochrome P450 2D6 (Homo sapiens), sequence (P10635 whole entry, looked up): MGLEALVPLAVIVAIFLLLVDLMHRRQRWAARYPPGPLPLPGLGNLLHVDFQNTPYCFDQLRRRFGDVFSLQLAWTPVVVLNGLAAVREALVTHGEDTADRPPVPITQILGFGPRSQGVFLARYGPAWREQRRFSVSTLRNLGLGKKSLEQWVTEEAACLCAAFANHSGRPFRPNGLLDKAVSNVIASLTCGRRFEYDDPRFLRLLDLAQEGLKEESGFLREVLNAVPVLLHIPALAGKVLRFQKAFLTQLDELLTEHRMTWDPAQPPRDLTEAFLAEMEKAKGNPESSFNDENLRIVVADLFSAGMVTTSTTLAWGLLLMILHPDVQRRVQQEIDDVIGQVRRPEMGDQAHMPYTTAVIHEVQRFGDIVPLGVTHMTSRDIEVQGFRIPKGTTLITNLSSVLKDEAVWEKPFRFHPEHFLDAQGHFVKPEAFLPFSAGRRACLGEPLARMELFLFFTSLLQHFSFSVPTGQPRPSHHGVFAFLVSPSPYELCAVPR

Compound | Potency
O=c1ccc2cc3ccoc3cc2o1 | 2000 nM (active)
COc1ccccc1CNc1ncncc1-c1ccccc1C(F)(F)F | 2000 nM (active)
c1ccc(CNc2nc(-c3cccnc3)nc3ccccc23)cc1 | 15800 nM (active)
Cc1nc2cnc(N3CCN(C)CC3)nc2n(CCc2ccccc2)c1=O | 2510 nM (active)
CN(C)c1ncc2nc(CCc3ccccc3)c(=O)n(CCC#N)c2n1 | 2510 nM (active)

Target: Cytochrome P450 2C19 (Homo sapiens) (UniProt P33261)
Assay: qHTS Assay for Inhibitors and Substrates of Cytochrome P450 2C19 (AID 899); note: potency is the fitted concentration of half-maximal effect; nearly all actives have a fitted effect of over 60% in size
Conditions: recombinant CYP2C19, luciferin-H EGE luminescence; series mostly up to 57.1 µM; activity, negative = inhibition: at the top concentration
How it was run: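 Luminescence readout of luciferin formed from 10uM Luciferin-H EGE (KM level) by 5 nM CYP2C19 in 50mM KPO4. 60 min NADPH-driven reaction at 37C after 10 min compound preincubation; data scaled to 57uM ketoconazole inhibition.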

Cytochrome P450 2C19 (Homo sapiens), sequence (P33261 whole entry, looked up): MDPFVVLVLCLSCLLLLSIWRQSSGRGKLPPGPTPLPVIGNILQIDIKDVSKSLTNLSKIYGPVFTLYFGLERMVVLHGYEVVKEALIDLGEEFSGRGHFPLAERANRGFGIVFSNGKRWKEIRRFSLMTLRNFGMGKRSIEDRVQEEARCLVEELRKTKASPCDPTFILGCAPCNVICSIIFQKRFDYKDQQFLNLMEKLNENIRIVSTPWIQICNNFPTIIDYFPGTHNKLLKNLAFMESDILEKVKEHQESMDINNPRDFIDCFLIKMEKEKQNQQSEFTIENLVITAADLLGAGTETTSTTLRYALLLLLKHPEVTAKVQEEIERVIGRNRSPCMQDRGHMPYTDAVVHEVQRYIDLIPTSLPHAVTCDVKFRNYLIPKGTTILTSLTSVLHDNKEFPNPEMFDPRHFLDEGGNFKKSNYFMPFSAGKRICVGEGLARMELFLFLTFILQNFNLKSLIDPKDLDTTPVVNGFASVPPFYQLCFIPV

Compound | Potency
Clc1ccccc1-c1nc(-n2ccnc2)c2ccccc2n1 | 7940 nM (active)
O=c1ccc2cc3ccoc3cc2o1 | 3980 nM (active)
COc1ccccc1CNc1ncncc1-c1ccccc1C(F)(F)F | 1580 nM (active)
c1ccc(CNc2nc(-c3cccnc3)nc3ccccc23)cc1 | 15800 nM (active)
CCNc1ncc2ncc(=O)n(Cc3cccc(OC)c3)c2n1 | 2000 nM (active)
CCNc1ncc2nc(CCc3ccccc3)c(=O)n(Cc3cccc(OC)c3)c2n1 | 6310 nM (active)
COc1cccc(Cn2c(=O)c(CCc3ccccc3)nc3cnc(N(C)C)nc32)c1 | 794 nM (active)
Cc1nc2cnc(N3CCN(C)CC3)nc2n(CCc2ccccc2)c1=O | 5010 nM (active)

Target: Dual specificity protein kinase CLK4 (Homo sapiens) (UniProt Q9HAZ1)
Assay: qHTS Assay for Inhibitors of CDC-like Kinase 4 (Kinase-Glo Assay) (AID 1770); note: nearly all actives have a fitted effect of over 65% in size; note: potency is the fitted concentration of half-maximal effect; for activity, negative = inhibition: % is set by controls: 0 for no effect and ±100 for the full control effect
Conditions: recombinant Clk4, Kinase-Glo ATP depletion luminescence; series mostly up to 66.7 µM; activity, negative = inhibition: at the top concentration
How it was run: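 25 nM Clk4 with 100 uM RS repeat peptide and 1 uM ATP (final) in Tris pH7.5, 10 mM MgCl2, 4.5 h at room temperature. Remaining ATP measured by Kinase-Glo luciferase luminescence.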

Dual specificity protein kinase CLK4 (Homo sapiens), sequence (Q9HAZ1 whole entry, looked up): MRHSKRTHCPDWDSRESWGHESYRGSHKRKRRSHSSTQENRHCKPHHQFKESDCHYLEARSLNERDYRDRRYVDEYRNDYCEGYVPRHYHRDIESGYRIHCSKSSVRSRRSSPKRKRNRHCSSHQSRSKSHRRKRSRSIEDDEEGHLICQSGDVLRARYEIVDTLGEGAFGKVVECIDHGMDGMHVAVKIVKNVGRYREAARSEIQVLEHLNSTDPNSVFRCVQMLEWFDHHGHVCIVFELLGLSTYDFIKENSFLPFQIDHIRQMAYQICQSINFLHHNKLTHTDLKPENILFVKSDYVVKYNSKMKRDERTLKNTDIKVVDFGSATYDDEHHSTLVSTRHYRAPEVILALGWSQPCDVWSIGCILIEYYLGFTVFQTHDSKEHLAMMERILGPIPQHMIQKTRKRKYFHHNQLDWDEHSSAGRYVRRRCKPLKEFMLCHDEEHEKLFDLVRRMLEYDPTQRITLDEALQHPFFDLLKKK

Compound | Potency | activity, negative = inhibition
Clc1ccccc1-c1nc(-n2ccnc2)c2ccccc2n1 | 1260 nM (active) | –
COc1ccccc1CNc1ncncc1-c1ccccc1C(F)(F)F | – | -6.46%
c1ccc(Nc2nc(-c3cccnc3)nc3ccccc23)cc1 | 2510 nM (active) | –
c1ccc(CNc2nc(-c3cccnc3)nc3ccccc23)cc1 | 7080 nM (active) | –
CN(C)c1ncc2nc(CCc3ccccc3)c(=O)n(CCc3ccccc3)c2n1 | – | -1.23%
COc1ccc(-n2c(=O)c(-c3cccs3)nc3cnc(N4CCN(C)CC4)nc32)cc1 | – | -4.97%
CCNc1ncc2ncc(=O)n(Cc3cccc(OC)c3)c2n1 | 3160 nM (active) | –
CCNc1ncc2nc(CCc3ccccc3)c(=O)n(Cc3cccc(OC)c3)c2n1 | – | 0.366%
Cn1c(=O)c(-c2ccccc2)nc2cnc(N3CCOCC3)nc21 | – | -16.2%
Cn1c(=O)c(-c2ccc(Cl)cc2)nc2cncnc21 | – | -11.8%
COc1cccc(Cn2c(=O)c(CCc3ccccc3)nc3cnc(N(C)C)nc32)c1 | – | -7.29%
c1ccc2c(NCCN3CCOCC3)nc(-c3ccoc3)nc2c1 | – | -21.9%
Cc1nc2cnc(N3CCN(C)CC3)nc2n(CCc2ccccc2)c1=O | – | -3.52%
CN(C)c1ncc2nc(CCc3ccccc3)c(=O)n(CCC#N)c2n1 | – | -4.14%
